# Laboratory results reported in the supplement of paper PMC10849652.
# Of roughly 7,900 targets only a part is listed; those with a hit were picked by preference. About 0.6% of all pairs of compound and target were hits. Values without a mark were called inactive.
# What was measured:
# Assay in all cases: log2 fold change, soluble protein after heating vs DMSO (PISA); higher = thermal stabilisation; K562 cells, 10 uM, 30 min; active = over 0.2 and 3.5 SD of the protein, either way, in both replicates (recomputed)
# bafetinib = compound: Cc1ccc(NC(=O)c2ccc(CN3CC[C@H](N(C)C)C3)c(C(F)(F)F)c2)cc1Nc1nccc(-c2cncnc2)n1 [bafetinib]
# Summary of the method: (§1)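 Thermal stability values are relative to control samples and come from duplicates. They are expressed as log2 fold changes. For measurement, K562 cells (2×10^6 cells/mL) received 10 μM compound for 30 min, and aliquots were heated for 3 min over 48°C-58°C, pooled, and extracted at 4°C in PBS with 0.5% NP-40. Soluble protein, the supernatant after 21,000xg for 90 min, was quantified by TMTpro 16plex LC-MS/MS with equalised channel sums.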
# [1] = compound: Cc1cccc(CC(=O)N2CCc3c2ccc(-c2cn(C)c4ncnc(N)c24)c3F)n1
# Summary of the method: as §1
# nilotinib = compound: Cc1cn(-c2cc(NC(=O)c3ccc(C)c(Nc4nccc(-c5cccnc5)n4)c3)cc(C(F)(F)F)c2)cn1 [nilotinib]
# Summary of the method: as §1
# [2] = compound: Cc1nc(Nc2n[nH]c3c2CN(C(=O)N[C@H](CN(C)C)c2ccccc2)C3(C)C)c2sccc2n1
# Summary of the method: as §1
# dasatinib = compound: Cc1nc(Nc2ncc(C(=O)Nc3c(C)cccc3Cl)s2)cc(N2CCN(CCO)CC2)n1 [dasatinib]
# Summary of the method: as §1
# [3] = compound: Cc1ncc(-c2ccnc(Nc3ccc(S(C)(=O)=O)cc3)n2)n1C(C)C
# Summary of the method: as §1
# [4] = compound: Cn1cc(-c2ccc3c(c2)CCN3C(=O)Cc2cccc(C(F)(F)F)c2)c2c(N)ncnc21
# Summary of the method: as §1
# [5] = compound: Cn1cc(-c2ccc3nnc(C(F)(F)c4ccc5ncccc5c4)n3n2)cn1
# Summary of the method: as §1
# tipifarnib = compound: Cn1cncc1[C@@](N)(c1ccc(Cl)cc1)c1ccc2c(c1)c(-c1cccc(Cl)c1)cc(=O)n2C [tipifarnib]
# Summary of the method: as §1
# mubritinib = compound: FC(F)(F)c1ccc(/C=C/c2nc(COc3ccc(CCCCn4ccnn4)cc3)co2)cc1 [mubritinib]
# Summary of the method: as §1
# [6] = compound: NC(=O)Nc1cc(-c2cccc(F)c2)sc1C(=O)N[C@H]1CCCNC1
# Summary of the method: as §1
# [7] = compound: NC(=O)c1cnc(N[C@@H]2CCCC[C@@H]2N)nc1Nc1cccc(-n2nccn2)c1
# Summary of the method: as §1
# [8] = compound: NC1(c2ccc(-c3nc4ccn5c(=O)[nH]nc5c4cc3-c3ccccc3)cc2)CCC1
# Summary of the method: as §1
# [9] = compound: NCC(=O)Nc1ccc(-n2nc(C(F)(F)F)cc2-c2ccc3c(ccc4ccccc43)c2)cc1
# Summary of the method: as §1
# entinostat = compound: Nc1ccccc1NC(=O)c1ccc(CNC(=O)OCc2cccnc2)cc1 [entinostat]
# Summary of the method: as §1
# vorinostat = compound: O=C(CCCCCCC(=O)Nc1ccccc1)NO [vorinostat]
# Summary of the method: as §1
# citarinostat = compound: O=C(CCCCCCNC(=O)c1cnc(N(c2ccccc2)c2ccccc2Cl)nc1)NO [citarinostat]
# Summary of the method: as §1
# silmitasertib = compound: O=C(O)c1ccc2c(c1)nc(Nc1cccc(Cl)c1)c1ccncc12 [silmitasertib]
# Summary of the method: as §1
# [10] = compound: O=C1NC(=O)C(c2cnc3ccccn23)=C1c1cn2c3c(cc(F)cc13)CN(C(=O)N1CCCCC1)CC2
# Summary of the method: as §1
# [11] = compound: c1cc(OCCN2CCCCC2)cc(-c2n[nH]c3ccc(-c4nnc[nH]4)cc23)c1
# Summary of the method: as §1
# UniProt Q13423, sequence (Q13423 whole entry, looked up): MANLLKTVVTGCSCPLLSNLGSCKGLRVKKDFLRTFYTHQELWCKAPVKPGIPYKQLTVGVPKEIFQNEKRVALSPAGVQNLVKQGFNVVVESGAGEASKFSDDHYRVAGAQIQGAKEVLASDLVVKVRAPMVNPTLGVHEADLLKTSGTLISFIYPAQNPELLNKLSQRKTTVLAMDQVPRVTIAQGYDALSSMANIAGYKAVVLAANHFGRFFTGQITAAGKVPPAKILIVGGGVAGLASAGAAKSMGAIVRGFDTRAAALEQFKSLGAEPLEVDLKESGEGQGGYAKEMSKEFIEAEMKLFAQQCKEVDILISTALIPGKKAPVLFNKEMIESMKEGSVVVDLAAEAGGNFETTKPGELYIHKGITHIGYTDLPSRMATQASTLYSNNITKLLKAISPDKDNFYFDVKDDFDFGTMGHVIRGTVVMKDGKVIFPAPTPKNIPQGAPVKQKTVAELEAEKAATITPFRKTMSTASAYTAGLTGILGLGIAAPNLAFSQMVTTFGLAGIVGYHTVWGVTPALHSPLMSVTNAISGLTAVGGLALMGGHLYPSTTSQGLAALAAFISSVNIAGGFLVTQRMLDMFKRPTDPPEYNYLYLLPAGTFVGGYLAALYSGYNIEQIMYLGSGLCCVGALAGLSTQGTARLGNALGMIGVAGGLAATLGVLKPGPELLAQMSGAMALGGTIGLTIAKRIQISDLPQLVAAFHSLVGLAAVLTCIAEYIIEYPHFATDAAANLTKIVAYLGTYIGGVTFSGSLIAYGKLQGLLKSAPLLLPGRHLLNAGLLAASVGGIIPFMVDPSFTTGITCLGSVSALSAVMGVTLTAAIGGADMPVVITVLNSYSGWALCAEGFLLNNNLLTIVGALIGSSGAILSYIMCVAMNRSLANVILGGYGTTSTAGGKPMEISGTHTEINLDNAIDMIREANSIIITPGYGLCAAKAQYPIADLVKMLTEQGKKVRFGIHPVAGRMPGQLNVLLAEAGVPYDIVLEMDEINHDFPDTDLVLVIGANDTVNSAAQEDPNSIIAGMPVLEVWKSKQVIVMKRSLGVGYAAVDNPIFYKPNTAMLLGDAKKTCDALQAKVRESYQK
# UniProt Q9BPX3, sequence (Q9BPX3 whole entry, looked up): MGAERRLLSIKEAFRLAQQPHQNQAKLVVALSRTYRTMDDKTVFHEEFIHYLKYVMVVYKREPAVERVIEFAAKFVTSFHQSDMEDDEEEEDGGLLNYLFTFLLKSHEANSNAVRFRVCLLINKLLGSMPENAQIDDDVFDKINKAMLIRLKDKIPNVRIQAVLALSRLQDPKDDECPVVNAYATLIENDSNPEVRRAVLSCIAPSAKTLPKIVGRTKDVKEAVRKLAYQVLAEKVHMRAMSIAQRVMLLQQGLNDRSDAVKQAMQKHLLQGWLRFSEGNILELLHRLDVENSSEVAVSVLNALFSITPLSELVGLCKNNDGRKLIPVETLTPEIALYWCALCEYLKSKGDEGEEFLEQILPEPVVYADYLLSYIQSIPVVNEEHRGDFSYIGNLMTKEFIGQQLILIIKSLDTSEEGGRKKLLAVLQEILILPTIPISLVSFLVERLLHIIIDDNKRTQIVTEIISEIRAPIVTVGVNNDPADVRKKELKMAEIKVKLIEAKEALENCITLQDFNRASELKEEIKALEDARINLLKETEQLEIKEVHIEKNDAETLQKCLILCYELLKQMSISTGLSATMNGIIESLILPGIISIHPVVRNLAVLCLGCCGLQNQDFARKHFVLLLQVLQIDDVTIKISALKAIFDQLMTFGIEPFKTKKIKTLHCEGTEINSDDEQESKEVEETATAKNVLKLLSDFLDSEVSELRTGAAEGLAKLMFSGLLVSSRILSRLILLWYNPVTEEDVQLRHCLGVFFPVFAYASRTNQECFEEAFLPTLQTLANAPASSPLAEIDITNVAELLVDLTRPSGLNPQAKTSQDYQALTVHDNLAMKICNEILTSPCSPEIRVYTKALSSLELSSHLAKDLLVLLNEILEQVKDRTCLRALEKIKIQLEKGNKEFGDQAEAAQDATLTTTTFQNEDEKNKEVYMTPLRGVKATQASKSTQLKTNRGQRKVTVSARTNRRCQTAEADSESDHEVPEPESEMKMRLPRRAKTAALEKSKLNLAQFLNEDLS
# UniProt Q15102, sequence (Q15102 whole entry, looked up): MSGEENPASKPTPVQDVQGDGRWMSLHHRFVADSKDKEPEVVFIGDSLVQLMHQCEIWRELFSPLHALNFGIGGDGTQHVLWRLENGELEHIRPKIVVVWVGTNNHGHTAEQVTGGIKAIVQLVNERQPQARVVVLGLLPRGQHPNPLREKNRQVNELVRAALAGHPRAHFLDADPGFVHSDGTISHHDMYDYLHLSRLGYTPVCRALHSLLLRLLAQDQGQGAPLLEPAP
# UniProt Q96RE7, sequence (Q96RE7 whole entry, looked up): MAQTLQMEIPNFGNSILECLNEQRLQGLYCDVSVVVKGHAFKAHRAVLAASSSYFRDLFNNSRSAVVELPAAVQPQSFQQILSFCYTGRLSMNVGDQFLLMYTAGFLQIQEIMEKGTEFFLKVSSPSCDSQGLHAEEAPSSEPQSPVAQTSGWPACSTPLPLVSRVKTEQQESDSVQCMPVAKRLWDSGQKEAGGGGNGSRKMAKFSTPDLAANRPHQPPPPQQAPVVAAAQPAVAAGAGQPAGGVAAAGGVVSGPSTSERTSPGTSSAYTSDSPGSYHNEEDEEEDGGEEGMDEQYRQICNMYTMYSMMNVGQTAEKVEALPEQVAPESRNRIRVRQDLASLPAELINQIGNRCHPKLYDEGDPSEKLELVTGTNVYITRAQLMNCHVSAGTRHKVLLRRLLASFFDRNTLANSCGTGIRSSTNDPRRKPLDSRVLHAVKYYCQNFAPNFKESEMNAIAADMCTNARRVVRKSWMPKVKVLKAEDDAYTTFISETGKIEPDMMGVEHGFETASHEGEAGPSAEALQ
# UniProt O43809, sequence (O43809 whole entry, looked up): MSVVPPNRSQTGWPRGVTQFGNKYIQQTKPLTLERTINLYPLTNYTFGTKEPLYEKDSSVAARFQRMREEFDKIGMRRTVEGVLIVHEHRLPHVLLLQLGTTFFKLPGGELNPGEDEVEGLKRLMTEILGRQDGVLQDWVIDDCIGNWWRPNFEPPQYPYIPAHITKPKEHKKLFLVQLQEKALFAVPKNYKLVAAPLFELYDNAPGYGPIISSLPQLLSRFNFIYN
# UniProt Q8WV92, sequence (Q8WV92 whole entry, looked up): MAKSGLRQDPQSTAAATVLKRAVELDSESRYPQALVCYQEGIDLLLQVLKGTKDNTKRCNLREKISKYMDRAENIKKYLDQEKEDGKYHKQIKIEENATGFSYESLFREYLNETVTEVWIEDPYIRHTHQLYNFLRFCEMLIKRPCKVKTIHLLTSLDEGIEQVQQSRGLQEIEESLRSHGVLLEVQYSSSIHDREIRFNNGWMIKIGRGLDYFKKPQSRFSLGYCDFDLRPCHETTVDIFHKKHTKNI
# MTHFD1, A0A384N5Y3, sequence (A0A384N5Y3 whole entry, looked up): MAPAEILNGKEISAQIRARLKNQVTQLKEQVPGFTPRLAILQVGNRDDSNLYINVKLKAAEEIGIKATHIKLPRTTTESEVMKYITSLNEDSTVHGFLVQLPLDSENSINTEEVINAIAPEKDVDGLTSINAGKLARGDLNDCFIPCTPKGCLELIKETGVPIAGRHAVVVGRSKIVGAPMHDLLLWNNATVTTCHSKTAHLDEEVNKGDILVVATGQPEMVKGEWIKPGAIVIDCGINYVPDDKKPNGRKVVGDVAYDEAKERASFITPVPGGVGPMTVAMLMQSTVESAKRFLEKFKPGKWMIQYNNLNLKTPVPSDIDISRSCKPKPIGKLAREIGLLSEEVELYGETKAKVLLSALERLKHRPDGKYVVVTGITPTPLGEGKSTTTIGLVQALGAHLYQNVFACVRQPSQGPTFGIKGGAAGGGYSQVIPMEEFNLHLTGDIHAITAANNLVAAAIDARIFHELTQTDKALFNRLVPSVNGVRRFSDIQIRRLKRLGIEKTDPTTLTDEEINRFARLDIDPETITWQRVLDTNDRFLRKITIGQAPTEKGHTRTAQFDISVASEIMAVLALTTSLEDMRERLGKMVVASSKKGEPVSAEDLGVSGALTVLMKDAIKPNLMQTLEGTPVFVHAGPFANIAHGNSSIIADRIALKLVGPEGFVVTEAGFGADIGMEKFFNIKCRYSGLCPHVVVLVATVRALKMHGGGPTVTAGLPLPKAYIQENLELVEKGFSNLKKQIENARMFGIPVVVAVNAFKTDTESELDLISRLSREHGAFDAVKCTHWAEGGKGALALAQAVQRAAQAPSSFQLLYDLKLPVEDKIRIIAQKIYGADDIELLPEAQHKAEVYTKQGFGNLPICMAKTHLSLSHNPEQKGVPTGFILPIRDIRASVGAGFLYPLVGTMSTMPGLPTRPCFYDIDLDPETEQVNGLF
Target,log2 fold change (bafetinib),log2 fold change [1],log2 fold change (nilotinib),log2 fold change [2],log2 fold change (dasatinib),log2 fold change [3],log2 fold change [4],log2 fold change [5],log2 fold change (tipifarnib),log2 fold change (mubritinib),log2 fold change [6],log2 fold change [7],log2 fold change [8],log2 fold change [9],log2 fold change (entinostat),log2 fold change (vorinostat),log2 fold change (citarinostat),log2 fold change (silmitasertib),log2 fold change [10],log2 fold change [11]
"MTHFD1, A0A384N5Y3",0.099,-0.055,0.239,-0.099,-0.153,-0.031,0.087,-0.008,-0.146,0.107,-0.048,-0.033,0.17,-0.077,-0.059,0.013,0.024,-0.091,-0.056,0.041
PAFAH1B3 (UniProt Q15102),0.003,0.058,0.008,-0.031,-0.065,-0.011,0.192,0.039,-0.163,0.075,-0.036,-0.012,-0.066,-0.019,0.057,0.043,-0.045,-0.045,-0.108,-0.028
NUDT21 (UniProt O43809),0.074,-0.071,0.033,-0.798 (active),0.031,0.051,0.029,-0.039,-0.007,-0.008,-0.042,-0.002,0.049,-0.007,0.037,-0.078,0.029,-0.124,0.062,-0.131
NNT (UniProt Q13423),-0.02,0.056,-0.005,-0.006,-0.02,-0.018,0.071,0.037,-0.034,0.021,-0.007,-0.037,-0.062,-0.029,0.006,0.025,0.018,-0.027,-0.041,0.024
MITD1 (UniProt Q8WV92),-0.217,-0.006,-0.065,-0.035,0.006,-0.101,0.01,0.009,0.098,-0.108,0.016,-0.018,-0.387,-0.059,-0.08,0.057,-0.135,0.14,-0.176,0.228
MRPS10 (UniProt P82664),0.057,0.119,-0.097,0.006,-0.005,-0.046,0.002,-0.096,-0.104,0.1,-0.014,0.004,-0.052,0.011,-0.033,0.057,0.07,-0.048,0,-0.08
NACC1 (UniProt Q96RE7),-0.03,-0.039,-0.165,-0.109,-0.198,-0.12,-0.041,0.034,-0.084,-0.03,0.099,-0.082,-0.173,-0.075,0.062,0.148,0.235,-0.027,-0.257,-0.057
NCAPG (UniProt Q9BPX3),0.076,0.06,-0.032,-0.07,-0.085,0.065,-0.016,0.012,-0.142,-0.003,-0.062,-0.036,-0.118,-0.06,0.073,0.101,0.067,0.1,0.005,-0.016
